Test systems include NCI-H23 lung; NCI-H226 lung; NCI-H322M lung; HOP-62 NSCLC; NCI-H460 lung; HOP-92 NSCLC; NCI-H522 lung; A549/ATCC NSCLC; 786-0 renal; COLO 205 colon; DU-145 prostate; K-562 leukemia; MDA-MB-231 breast; RXF 393 renal; SF-268 CNS; SF-295 CNS; SF-539 CNS; UACC-257 melanoma; M14 melanoma; MALME-3M melanoma.
What all share (test): NCI-60 one-dose screen, 48 h (100 = growth as untreated, 0 = no growth, -100 = all killed)
Holding throughout (details): 10 µM unless noted

About 83,000 compounds went through this panel and 20% of them were active in at least one assay; those are over-represented in the sample as a whole.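 A percent growth of 40 corresponds to 60% growth inhibition; 0 means no net growth; -100 means all cells died. Active threshold: below 10.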 Values without a mark were called inactive. Calls of active or inactive are those of the source.

Take `C/C(=N\NC(=O)C(C)SC(C)C(=O)N/N=C(\C)c1cccnc1)c1cccnc1` (centres undefined): the growth is 103% with NCI-H23 lung; 106% in the assay on NCI-H226 lung; 104% in the assay on NCI-H322M lung; 106% with HOP-62 NSCLC; 104% in the assay with NCI-H460 lung; 114% in the assay with HOP-92 NSCLC. Further, the growth was 77.4% in the assay with NCI-H522 lung; 108% with A549/ATCC NSCLC; 115% in the assay with 786-0 renal; 107% in the assay on COLO 205 colon; 111% in the assay on DU-145 prostate; 91.9% in the assay with K-562 leukemia. Also, the growth was 109% with MDA-MB-231 breast; 130% in the assay on RXF 393 renal; 108% in the assay with SF-268 CNS; 116% in the assay with SF-295 CNS; 104% in the assay on SF-539 CNS; 113% in the assay with UACC-257 melanoma. The growth in the assay with M14 melanoma is 111%.
For the molecule `Cc1cc2nc3c4cc(N)ccc4n(CCN(C)C)c3nc2cc1C`, the growth was 6.58% (active) with NCI-H23 lung; 1.78% (active) in the assay with NCI-H226 lung; 7.13% (active) in the assay on NCI-H322M lung; 0.661% (active) in the assay on NCI-H460 lung; 37.6% in the assay with HOP-92 NSCLC; 13.2% with NCI-H522 lung. Moreover, the growth in the assay with A549/ATCC NSCLC was 5.34% (active); in the assay with 786-0 renal, 26.2%; with COLO 205 colon it was -18.5% (active); in the assay with DU-145 prostate, 12.6%; with K-562 leukemia, 5.75% (active); with MALME-3M melanoma, -16.6% (active). Moreover, the growth with MDA-MB-231 breast was 7.84% (active); with RXF 393 renal, 15.3%; in the assay on SF-268 CNS it was 29.7%; in the assay on SF-295 CNS, 1.26% (active); in the assay with SF-539 CNS it was 10.5%; with UACC-257 melanoma it was 11.9%. Moreover, in the assay on M14 melanoma, the growth was 7.08% (active).
Take `C=CC(=O)N[C@H](Cc1ccc(-c2cc(Cl)cc(Cl)c2)cc1)[C@H](O)[C@@H](O)C(=O)O`: the growth in the assay on NCI-H23 lung is 93.6%; in the assay on NCI-H226 lung, 71.3%; in the assay on NCI-H322M lung, 100%; in the assay with NCI-H460 lung it was 94.9%; in the assay with HOP-92 NSCLC it was 84.4%; in the assay on NCI-H522 lung, 59.1%. For the same molecule, the growth is 72% with A549/ATCC NSCLC; 92.2% in the assay on 786-0 renal; 91.9% in the assay on COLO 205 colon; 102% in the assay on DU-145 prostate; 85% in the assay with K-562 leukemia; 90.1% in the assay with MALME-3M melanoma. In addition, the growth was 98.9% with MDA-MB-231 breast; 101% in the assay on RXF 393 renal; 102% in the assay on SF-268 CNS; 82.8% in the assay with SF-295 CNS; 99.6% in the assay on SF-539 CNS; 74.4% in the assay with UACC-257 melanoma. Also, the growth with M14 melanoma is 86.3%.
`Cc1cccc(C)c1NCc1nc(-c2ccccc2)n[nH]1`: the growth with NCI-H23 lung was 97.9%; in the assay with NCI-H226 lung, 112%; with NCI-H322M lung, 95.4%; in the assay on NCI-H460 lung it was 107%; in the assay on HOP-92 NSCLC it was 101%; in the assay on NCI-H522 lung, 94.5%. Also, the growth is 101% with A549/ATCC NSCLC; 95.6% in the assay with 786-0 renal; 106% in the assay on COLO 205 colon; 106% in the assay with DU-145 prostate; 100% in the assay on K-562 leukemia; 98.6% with MALME-3M melanoma. Besides, the growth was 103% with MDA-MB-231 breast; 121% in the assay on RXF 393 renal; 101% with SF-268 CNS; 98.1% with SF-295 CNS; 93.2% with SF-539 CNS; 100% in the assay on UACC-257 melanoma. Also, the growth in the assay with M14 melanoma is 97.9%.
Take `CCCCCCCC(=O)SCC/C=C/[C@@H]1CC(=O)NCc2cccc(n2)CN(Cc2ccc3ccccc3c2)CC(=O)N[C@@H](C(C)C)C(=O)O1`: the growth was 45.7% in the assay on NCI-H23 lung; 67.5% in the assay with NCI-H226 lung; 40% with NCI-H322M lung; 27.6% in the assay with NCI-H460 lung; 18.2% in the assay on HOP-92 NSCLC; 66.1% in the assay on NCI-H522 lung. In addition, the growth in the assay with A549/ATCC NSCLC is 35.3%; in the assay on 786-0 renal, 72.1%; with COLO 205 colon, 33.7%; in the assay with DU-145 prostate, 51.4%; in the assay with K-562 leukemia, 13.8%; in the assay with MALME-3M melanoma, 8.13% (active). Moreover, the growth is 27.3% with MDA-MB-231 breast; 20.3% in the assay with RXF 393 renal; 61.1% in the assay with SF-268 CNS; 9.4% (active) with SF-295 CNS; 59.1% with SF-539 CNS; 28.4% in the assay with M14 melanoma.
As for `CCN1CCN(C(=O)[C@@]2(C)CC[C@]3(C)CC[C@]4(C)C(=CC(=O)[C@@H]5[C@@]6(C)CC[C@H](OC7C[C@@H](O)[C@@H](O)C(C)O7)C(C)(C)[C@@H]6CC[C@]54C)[C@@H]3C2)CC1` (some centres undefined), the growth with NCI-H23 lung was 45.2%; with NCI-H226 lung it was 26.3%; in the assay on NCI-H322M lung it was 37%; with NCI-H460 lung, -79.5% (active); in the assay with HOP-92 NSCLC, 0.911% (active); with NCI-H522 lung, 38.6%. For the same molecule, the growth is 12.5% in the assay with A549/ATCC NSCLC; -60.5% (active) in the assay with 786-0 renal; 106% with COLO 205 colon; 2.94% (active) in the assay on DU-145 prostate; 8.78% (active) in the assay with K-562 leukemia; 2.56% (active) in the assay with MALME-3M melanoma. Moreover, the growth is 6.15% (active) in the assay on MDA-MB-231 breast; 60.4% in the assay on RXF 393 renal; 24.2% in the assay on SF-268 CNS; -78% (active) in the assay on SF-295 CNS; -59.2% (active) in the assay on SF-539 CNS; 14.8% in the assay with UACC-257 melanoma. The growth in the assay on M14 melanoma is -55.2% (active).
On to `c1ccc2c(-c3nc(-c4c[nH]c5ncccc45)cs3)c[nH]c2c1`, for which the growth with NCI-H23 lung is 97.5%; with NCI-H226 lung, 97.9%; with NCI-H322M lung, 91.1%; in the assay on NCI-H460 lung, 115%; in the assay on HOP-92 NSCLC, 65.7%; in the assay on NCI-H522 lung, 85.2%. The growth in the assay with A549/ATCC NSCLC is 100%; with 786-0 renal it was 93.4%; with COLO 205 colon, 66.3%; in the assay with DU-145 prostate, 112%; in the assay on K-562 leukemia it was 106%; with MDA-MB-231 breast, 79.9%. For the same molecule, the growth is 116% in the assay on RXF 393 renal; 111% in the assay on SF-268 CNS; 119% in the assay with SF-295 CNS; 99.3% with SF-539 CNS; 109% in the assay on UACC-257 melanoma; 99.8% in the assay with M14 melanoma.
`Oc1ccc(CCC2CCCC(CCc3ccc(OCCF)cc3)N2)cc1` (centres undefined): the growth with NCI-H23 lung is 87.3%; in the assay on NCI-H226 lung it was 99.3%; in the assay on NCI-H322M lung, 106%; in the assay on NCI-H460 lung it was 102%; in the assay on HOP-92 NSCLC it was 75.3%; in the assay on NCI-H522 lung, 95.3%. Also, the growth in the assay on A549/ATCC NSCLC is 91%; with 786-0 renal, 95.9%; with COLO 205 colon, 97.2%; with DU-145 prostate, 109%; with K-562 leukemia, 66%; with MALME-3M melanoma, 117%. Besides, the growth in the assay with MDA-MB-231 breast was 88.9%; with RXF 393 renal, 84.7%; with SF-268 CNS, 99.1%; in the assay on SF-295 CNS, 96.4%; in the assay on SF-539 CNS it was 104%; with M14 melanoma, 90.4%.

The values above are taken from PubChem BioAssay (NCI).
